We go through 34 molecules from PubChem BioAssay (NCATS).

Records with an inconclusive call do not appear. A call without a number means that no potency is given here. Calls of active or inactive are those of the source. The call rests on the fitted dose curve; in most records, active means well fitted cell-killing curve with a large enough effect; inconclusive means small, poorly fitted or top-dose-only effect; inactive means no such curve, though single readings can be large or run the other way.
Potency means the concentration at half of the fitted maximal effect.

The first assay in a line: qHTS of pediatric cancer cell lines to identify multiple opportunities for drug repurposing: Primary screen for A673 cells (AID 1347092). Further: nearly all actives have a fitted effect of over 45% in size. Particulars: A673 Ewing sarcoma viability, CellTiter-Glo ATP luminescence, 48 h; series mostly up to 46 µM. A digest of the protocol: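 A673 cells (500-1,000 cells/well in growth media) were pre-incubated 5 h at 37 degrees C, then exposed to compounds for 48 h. Viability was read as CellTiter-Glo luminescence; concentration-response curves came directly from the primary screen.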
For the molecule `CC(=O)NC(Cc1ccccc1)C(=O)O` (stereo not drawn), the Potency entry was “inactive”.
Regarding `CS(=O)(=O)c1ccc([C@@H](O)[C@@H](CF)NC(=O)C(Cl)Cl)cc1`, the Potency entry is “inactive”.
Take `Nc1nc2c(ncn2CCC(CO)CO)c(=O)[nH]1`: the Potency result is “inactive”.
Still for that read-out and setting: the same measure for `Cc1cccc(Nc2cc(Cl)nc(SCC(=O)O)n2)c1C`: “inactive”.
Regarding `CC(C)(C)NCC(O)COc1ccc(NC(=O)NC2CCCCC2)cc1` (stereo not drawn), the Potency result was “inactive”.
Still for that read-out and setting: the same measure for `O=C1NS(=O)(=O)c2ccccc21`: “inactive”; for `O=C(O)c1ccccn1`: “inactive”; for `CC(C)(O)c1ccccc1CC[C@@H](SCC1(CC(=O)O)CC1)c1cccc(/C=C/c2ccc3ccc(Cl)cc3n2)c1`: “inactive”.
As for `COc1ccccc1O`, the Potency result is “inactive”.
As for `Cc1c(Cl)cccc1Nc1ccccc1C(=O)O`, the Potency result was “inactive”.
For the molecule `N[C@@H](CSSC[C@H](N)C(=O)O)C(=O)O`, the activity change, negative = cytotoxic was -1.55% [at 0.597 µM] (inactive).
`CCCCCCCCCCCCOS(=O)(=O)O`: the Potency result was “inactive”.
In the case of `C[C@@H]1CN(c2c(F)c(F)c3c(=O)c(C(=O)O)cn(C4CC4)c3c2F)C[C@H](C)N1`, the Potency result is “inactive”.
As to `O=C1O[C@H](CO)[C@@H](O)[C@H](O)[C@H]1O`, the Potency entry was “inactive”.
Consider `CC(=O)Nc1ccc(/C=N/NC(N)=S)cc1`, for which the Potency result is “inactive”.
Take `O=C(O)CC(O)C(=O)O` (stereo not drawn): the Potency entry was “inactive”.
For `C[C@@H]1CC[C@@]2(OC1)O[C@H]1C[C@H]3[C@@H]4CC[C@H]5C[C@@H](O)CC[C@]5(C)[C@H]4CC(=O)[C@]3(C)[C@H]1[C@@H]2C`, the activity change, negative = cytotoxic is 9.64% [at 4.84 µM] (inactive).
In the case of `N[C@H]1C(O)O[C@H](CO)[C@@H](O)[C@@H]1O` (stereo partly drawn), the Potency result was “inactive”.
On the same count and under the same terms, the same measure for `C[C@H](N)[C@H](O)c1cccc(O)c1`: “inactive”; for `CCCCN1CCCC[C@H]1C(=O)Nc1c(C)cccc1C`: “inactive”; for `CN(N=O)C(=O)N[C@@H]1[C@@H](O)[C@H](O)[C@@H](CO)O[C@@H]1O`: “inactive”.
For `CN(C)CCCO[C@@H]1[C@H]2OC(C)(C)O[C@H]2O[C@@H]1C(O)CO` (stereo partly drawn), the Potency result is “inactive”.
For the molecule `O=c1cc[nH]c(=S)[nH]1`, the Potency was 0.001 µM (active).
Same read-out and setting: the same measure for `Nc1ccc(S(=O)(=O)Nc2ccccc2)cc1`: “inactive”; for `O=c1cc(CO)occ1O`: “inactive”; for `COc1cc(C)c(Cc2cnc(N)nc2N)cc1OC`: “inactive”.
`CC(C)(C)C(=O)C(Oc1ccc(Cl)cc1)n1ccnc1` (stereo not drawn): the Potency entry is “inactive”.
On the same count and under the same terms, the entry for `COc1cc2[nH]c(=O)[nH]c(=O)c2cc1OC` is “inactive”; for `COc1ccc(S(=O)(=O)Nc2nnc(CC(C)C)s2)cc1` it is “inactive”; for `CCC(=O)Nc1ccc(O)cc1` it is “inactive”.
In the case of `CC1(C)[C@@H]2CC[C@@]1(C)C(=O)C2`, the Potency entry is “inactive”.
Turning to `CN1CCOC(c2ccccc2)c2ccccc2C1` (stereo not drawn), the Potency entry is “inactive”.
Consider `CCN(CC)C(=O)Nc1ccc(OCC(O)CNC(C)(C)C)c(C(C)=O)c1` (stereo not drawn), for which the Potency result is “inactive”.
For `CCCCOc1cc(C(=O)OCCN(CC)CC)ccc1N`, the Potency entry is “inactive”.

The next assay in a line: qHTS of pediatric cancer cell lines to identify multiple opportunities for drug repurposing: Primary screen for SK-N-MC cells (AID 1347093). Conditions: SK-N-MC viability, CellTiter-Glo luminescence, 48 h; series mostly up to 46 µM. The method, boiled down:
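Metabolically active cells were quantified by ATP-dependent luminescence (CellTiter-Glo, 15 min at room temperature) following 48 h treatment. Cells had been plated at 500-1,000 per well and settled for 5 h beforehand.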
Consider `CC(=O)NC(Cc1ccccc1)C(=O)O` (stereo not drawn), for which the Potency entry was “inactive”.
In the case of `CS(=O)(=O)c1ccc([C@@H](O)[C@@H](CF)NC(=O)C(Cl)Cl)cc1`, the Potency result was “inactive”.
Still for that read-out and setting: the entry for `Nc1nc2c(ncn2CCC(CO)CO)c(=O)[nH]1` is “inactive”; for `Cc1cccc(Nc2cc(Cl)nc(SCC(=O)O)n2)c1C` it is “inactive”.
The same measure, in the same setting: the same measure for `CC(C)(C)NCC(O)COc1ccc(NC(=O)NC2CCCCC2)cc1` (stereo not drawn): “inactive”.
On to `O=C1NS(=O)(=O)c2ccccc21`, for which the Potency result was “inactive”.
In the case of `O=C(O)c1ccccn1`, the Potency result was “inactive”.
Same read-out and setting: the same measure for `CC(C)(O)c1ccccc1CC[C@@H](SCC1(CC(=O)O)CC1)c1cccc(/C=C/c2ccc3ccc(Cl)cc3n2)c1`: “inactive”.
For `COc1ccccc1O`, the Potency result is “inactive”.
The same measure, in the same setting: the figure for `Cc1c(Cl)cccc1Nc1ccccc1C(=O)O` is 18.8 µM (active).
As for `N[C@@H](CSSC[C@H](N)C(=O)O)C(=O)O`, the activity change, negative = cytotoxic was -7.24% [at 0.597 µM] (inactive).
`CCCCCCCCCCCCOS(=O)(=O)O`: the Potency entry is “inactive”.
Consider `C[C@@H]1CN(c2c(F)c(F)c3c(=O)c(C(=O)O)cn(C4CC4)c3c2F)C[C@H](C)N1`, for which the Potency result was “inactive”.
The same measure, in the same setting: the same measure for `O=C1O[C@H](CO)[C@@H](O)[C@H](O)[C@H]1O`: “inactive”.
With `CC(=O)Nc1ccc(/C=N/NC(N)=S)cc1`, the Potency entry is “inactive”.
On the same count and under the same terms, the entry for `O=C(O)CC(O)C(=O)O` (stereo not drawn) is “inactive”.
Regarding `C[C@@H]1CC[C@@]2(OC1)O[C@H]1C[C@H]3[C@@H]4CC[C@H]5C[C@@H](O)CC[C@]5(C)[C@H]4CC(=O)[C@]3(C)[C@H]1[C@@H]2C`, the activity change, negative = cytotoxic is 6.15% [at 4.84 µM] (inactive).
`N[C@H]1C(O)O[C@H](CO)[C@@H](O)[C@@H]1O` (stereo partly drawn): the Potency entry was “inactive”.
As for `C[C@H](N)[C@H](O)c1cccc(O)c1`, the Potency entry is “inactive”.
Consider `CCCCN1CCCC[C@H]1C(=O)Nc1c(C)cccc1C`, for which the Potency entry was “inactive”.
Regarding `CN(N=O)C(=O)N[C@@H]1[C@@H](O)[C@H](O)[C@@H](CO)O[C@@H]1O`, the Potency result was “inactive”.
As for `CN(C)CCCO[C@@H]1[C@H]2OC(C)(C)O[C@H]2O[C@@H]1C(O)CO` (stereo partly drawn), the Potency entry is “inactive”.
As for `O=c1cc[nH]c(=S)[nH]1`, the Potency is 2.66 µM (active).
As for `Nc1ccc(S(=O)(=O)Nc2ccccc2)cc1`, the Potency entry was “inactive”.
As to `O=c1cc(CO)occ1O`, the Potency result is “inactive”.
Consider `COc1cc(C)c(Cc2cnc(N)nc2N)cc1OC`, for which the Potency was 11.9 µM (active).
In the case of `CC(C)(C)C(=O)C(Oc1ccc(Cl)cc1)n1ccnc1` (stereo not drawn), the Potency result is “inactive”.
`COc1cc2[nH]c(=O)[nH]c(=O)c2cc1OC`: the Potency entry was “inactive”.
Turning to `COc1ccc(S(=O)(=O)Nc2nnc(CC(C)C)s2)cc1`, the Potency entry is “inactive”.
On to `CCC(=O)Nc1ccc(O)cc1`, for which the Potency result is “inactive”.
On to `CC1(C)[C@@H]2CC[C@@]1(C)C(=O)C2`, for which the Potency result is “inactive”.
For the molecule `CN1CCOC(c2ccccc2)c2ccccc2C1` (stereo not drawn), the Potency entry was “inactive”.
`CCN(CC)C(=O)Nc1ccc(OCC(O)CNC(C)(C)C)c(C(C)=O)c1` (stereo not drawn): the Potency result is “inactive”.
Turning to `CCCCOc1cc(C(=O)OCCN(CC)CC)ccc1N`, the Potency result is “inactive”.
